Experimental data reported in PubChem BioAssay AID1508601 (ICCB-Longwood Screening Facility, Harvard Medical School, 2020).
Among all 5,700 compounds or so, about 85 (1%) were called active. No stated cut-off is given here; in the data, active means p53-positive nuclei above about 36% (passing the limit was not always enough); inactive means the rest. The list comes from a sample in which actives are over-represented; it also holds similar structures and randomly drawn compounds.

Legend:
[1] = p53 stabilisation in HPV-positive human cells, imaging, p53-positive nuclei imaging, 24 h, 48 h (AID 1508601); conditions: 24/48 h
[2] = biological target: Cellular tumor antigen p53 (Homo sapiens) (UniProt P04637); test: as above; conditions: 24/48 h, stronger effect = higher value
Chain of Cellular tumor antigen p53 (Homo sapiens) (P04637 whole entry, looked up): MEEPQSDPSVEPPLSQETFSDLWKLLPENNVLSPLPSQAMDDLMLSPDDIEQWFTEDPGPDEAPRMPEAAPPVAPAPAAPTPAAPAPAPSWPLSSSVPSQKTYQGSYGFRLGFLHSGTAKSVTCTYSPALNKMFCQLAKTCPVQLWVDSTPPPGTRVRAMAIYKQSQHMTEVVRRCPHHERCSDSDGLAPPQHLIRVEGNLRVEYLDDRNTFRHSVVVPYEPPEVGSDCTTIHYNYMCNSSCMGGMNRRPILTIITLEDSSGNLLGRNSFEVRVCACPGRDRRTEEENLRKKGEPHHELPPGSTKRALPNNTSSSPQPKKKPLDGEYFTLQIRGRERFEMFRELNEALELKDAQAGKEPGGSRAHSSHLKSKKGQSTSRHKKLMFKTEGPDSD

[3] = measured here: cell number at 24 h, Library stock concentration: 3.33 mM
[4] = measured here: cell number at 48 h, Library stock concentration: 3.33 mM
[5] = Library stock concentration: 3.33 mM
[6] = measured here: p53 positive nuclei at 24 h, Library stock concentration: 3.33 mM
[7] = measured here: cell number at 24 h, Library stock concentration: 80 uM
[8] = measured here: cell number at 24 h, Library stock concentration: 400 uM
[9] = measured here: cell number at 24 h, Library stock concentration: 2 mM
[10] = measured here: cell number at 24 h, Library stock concentration: 10 mM
[11] = measured here: cell number at 48 h, Library stock concentration: 80 uM
[12] = measured here: cell number at 48 h, Library stock concentration: 400 uM
[13] = measured here: cell number at 48 h, Library stock concentration: 2 mM
[14] = measured here: cell number at 48 h, Library stock concentration: 10 mM
[15] = Library stock concentration: 80 uM
[16] = Library stock concentration: 400 uM
[17] = Library stock concentration: 2 mM
[18] = Library stock concentration: 10 mM
[19] = measured here: p53 positive nuclei at 24 h, Library stock concentration: 80 uM
[20] = measured here: p53 positive nuclei at 24 h, Library stock concentration: 400 uM
[21] = measured here: p53 positive nuclei at 24 h, Library stock concentration: 2 mM
[22] = measured here: p53 positive nuclei at 24 h, Library stock concentration: 10 mM
[23] = measured here: cell number at 24 h, concentration not given here
[24] = measured here: cell number at 48 h, concentration not given here
[25] = measured here: p53 positive nuclei at 24 h, concentration not given here

SMILES: CCN(CC)Cc1ccc2cc(COC(=O)Nc3ccc(C(=O)NO)cc3)ccc2c1
- nuclei count, normalised [1, 3]: 39.9%
- nuclei count, normalised [1, 4]: 22.6%
- p53-positive nuclei, normalised [2, 5]: 95.7% (active)
- p53-positive nuclei, normalised [2, 6]: 67.1%

SMILES: CCN1CCN(Cc2ccc(Nc3ncc4c(n3)N(C)c3ccccc3C(=O)N4C)cc2C(F)(F)F)CC1
- nuclei count, normalised [1, 7]: 77.9%
- nuclei count, normalised [1, 8]: 81%
- nuclei count, normalised [1, 9]: 52.5%
- nuclei count, normalised [1, 10]: 35.9%
- nuclei count, normalised [1, 11]: 81.7%
- nuclei count, normalised [1, 12]: 83.6%
- nuclei count, normalised [1, 13]: 35.4%
- nuclei count, normalised [1, 14]: 19.9%
- p53-positive nuclei, normalised [2, 15]: -0.0235% (inactive)
- p53-positive nuclei, normalised [2, 16]: -0.051% (inactive)
- p53-positive nuclei, normalised [2, 17]: 1.78% (inactive)
- p53-positive nuclei, normalised [2, 18]: 22.4% (inactive)
- p53-positive nuclei, normalised [2, 19]: -0.148%
- p53-positive nuclei, normalised [2, 20]: -0.0416%
- p53-positive nuclei, normalised [2, 21]: -0.148%
- p53-positive nuclei, normalised [2, 22]: 33.5%

SMILES: CC1CCO[C@H]2Cn3cc(C(=O)NCc4ccc(F)cc4F)c(=O)c(O)c3C(=O)N12 (stereo partly specified)
- nuclei count, normalised [1, 3]: 106%
- nuclei count, normalised [1, 4]: 103%
- p53-positive nuclei, normalised [2, 5]: -0.143% (inactive)
- p53-positive nuclei, normalised [2, 6]: -0.188%

SMILES: CCCCC[C@H](O)/C=C/[C@H]1C2CC(CO2)[C@@H]1C/C=C\CCCC(=O)O (stereo partly specified)
- nuclei count, normalised [1, 23]: 83.4%
- nuclei count, normalised [1, 24]: 84.7%
- p53-positive nuclei, normalised ([2]; concentration not given here): 0.109% (inactive)
- p53-positive nuclei, normalised [2, 25]: 0.00988%

SMILES: CN1CCN(C(=S)SSC(=S)N2CCN(C)CC2)CC1
- nuclei count, normalised [1, 7]: 108%
- nuclei count, normalised [1, 8]: 109%
- nuclei count, normalised [1, 9]: 60.3%
- nuclei count, normalised [1, 10]: 52.3%
- nuclei count, normalised [1, 11]: 109%
- nuclei count, normalised [1, 12]: 109%
- nuclei count, normalised [1, 13]: 53.9%
- nuclei count, normalised [1, 14]: 37.3%
- p53-positive nuclei, normalised [2, 15]: -0.131% (inactive)
- p53-positive nuclei, normalised [2, 16]: -0.138% (inactive)
- p53-positive nuclei, normalised [2, 17]: 39.2% (active)
- p53-positive nuclei, normalised [2, 18]: 89.9% (active)
- p53-positive nuclei, normalised [2, 19]: -0.116%
- p53-positive nuclei, normalised [2, 20]: -0.0641%
- p53-positive nuclei, normalised [2, 21]: 99.7%
- p53-positive nuclei, normalised [2, 22]: 111%

SMILES: CCN(CC)C(=O)N1CCN(C)CC1
- nuclei count, normalised [1, 23]: 108%
- nuclei count, normalised [1, 24]: 102%
- p53-positive nuclei, normalised ([2]; concentration not given here): 0.000717% (inactive)
- p53-positive nuclei, normalised [2, 25]: -0.0826%

SMILES: CC(C)(CO)c1cc2cc(NC(=O)C3(c4ccc5c(c4)OC(F)(F)O5)CC3)c(F)cc2n1CC(O)CO (stereo unspecified)
- nuclei count, normalised [1, 7]: 99.2%
- nuclei count, normalised [1, 8]: 104%
- nuclei count, normalised [1, 9]: 106%
- nuclei count, normalised [1, 3]: 118%
- nuclei count, normalised [1, 10]: 113%
- nuclei count, normalised [1, 11]: 105%
- nuclei count, normalised [1, 12]: 107%
- nuclei count, normalised [1, 13]: 110%
- nuclei count, normalised [1, 4]: 120%
- nuclei count, normalised [1, 14]: 111%
- p53-positive nuclei, normalised [2, 15]: 0.0351% (inactive)
- p53-positive nuclei, normalised [2, 16]: 0.0964% (inactive)
- p53-positive nuclei, normalised [2, 17]: -0.0537% (inactive)
- p53-positive nuclei, normalised [2, 5]: -0.0559% (inactive)
- p53-positive nuclei, normalised [2, 18]: 0.115% (inactive)
- p53-positive nuclei, normalised [2, 19]: 0.0925%
- p53-positive nuclei, normalised [2, 20]: 0.0862%
- p53-positive nuclei, normalised [2, 21]: -0.0708%
- p53-positive nuclei, normalised [2, 6]: -0.244%
- p53-positive nuclei, normalised [2, 22]: 0.119%

SMILES: O=C(c1cc(-c2cncnc2)nc2cc(F)ccc12)N1CCCC1Cc1cccnc1 (stereo unspecified)
- nuclei count, normalised [1, 23]: 109%
- nuclei count, normalised [1, 24]: 110%
- p53-positive nuclei, normalised ([2]; concentration not given here): 0.0107% (inactive)
- p53-positive nuclei, normalised [2, 25]: 0.143%

SMILES: O=C1CN2Cc3c(ccc(Cl)c3Cl)N=C2N1
- nuclei count, normalised ([1]; measured here: cell number at 24 h, Library stock concentration: 46 uM): 88.7%
- nuclei count, normalised ([1]; measured here: cell number at 24 h, Library stock concentration: 278 uM): 80.4%
- nuclei count, normalised ([1]; measured here: cell number at 24 h, Library stock concentration: 1.67 mM): 83.9%
- nuclei count, normalised [1, 3]: 57.2%
- nuclei count, normalised [1, 10]: 75.8%
- nuclei count, normalised ([1]; measured here: cell number at 48 h, Library stock concentration: 46 uM): 45.1%
- nuclei count, normalised ([1]; measured here: cell number at 48 h, Library stock concentration: 278 uM): 38.3%
- nuclei count, normalised ([1]; measured here: cell number at 48 h, Library stock concentration: 1.67 mM): 40.9%
- nuclei count, normalised [1, 4]: 24.8%
- nuclei count, normalised [1, 14]: 40.2%
- p53-positive nuclei, normalised ([2]; Library stock concentration: 46 uM): 85.8% (active)
- p53-positive nuclei, normalised ([2]; Library stock concentration: 278 uM): 88.2% (active)
- p53-positive nuclei, normalised ([2]; Library stock concentration: 1.67 mM): 89.8% (active)
- p53-positive nuclei, normalised [2, 5]: 84.4% (active)
- p53-positive nuclei, normalised [2, 18]: 87% (active)
- p53-positive nuclei, normalised ([2]; measured here: p53 positive nuclei at 24 h, Library stock concentration: 46 uM): 5.38%
- p53-positive nuclei, normalised ([2]; measured here: p53 positive nuclei at 24 h, Library stock concentration: 278 uM): 6.86%
- p53-positive nuclei, normalised ([2]; measured here: p53 positive nuclei at 24 h, Library stock concentration: 1.67 mM): 6.48%
- p53-positive nuclei, normalised [2, 6]: 11%
- p53-positive nuclei, normalised [2, 22]: 6.76%

SMILES: O=C1OC2(c3ccc(O)cc3Oc3cc(Oc4ccc(O)cc4)ccc32)c2ccccc21 (stereo unspecified)
- nuclei count, normalised [1, 23]: 105%
- nuclei count, normalised [1, 24]: 107%
- p53-positive nuclei, normalised ([2]; concentration not given here): -0.0688% (inactive)
- p53-positive nuclei, normalised [2, 25]: -0.118%
